Only some compounds are listed: those with a hit (about 1.1% of all), similar ones and a draw of the others.
NCOA3 inh: inhibitors of human steroid receptor coactivator 3 (SRC3) | inhibition, % at 3.6 µM | Q9Y6Q9 | 0.17% of 360,000 active | HEK293 GAL4-SRC3 luciferase reporter, luminescence;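 active means inhibition above a per-campaign cutoff, the mean of all compounds plus 3 SD, cut at about 60% in these data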;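 further: 0% = DMSO-treated cells and 100% = gossypol-treated cells at 36 µM; higher means less SRC3-driven luciferase light from the GAL4 reporter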
Target sequence (Q9Y6Q9 whole entry, looked up, the tested form may be a part): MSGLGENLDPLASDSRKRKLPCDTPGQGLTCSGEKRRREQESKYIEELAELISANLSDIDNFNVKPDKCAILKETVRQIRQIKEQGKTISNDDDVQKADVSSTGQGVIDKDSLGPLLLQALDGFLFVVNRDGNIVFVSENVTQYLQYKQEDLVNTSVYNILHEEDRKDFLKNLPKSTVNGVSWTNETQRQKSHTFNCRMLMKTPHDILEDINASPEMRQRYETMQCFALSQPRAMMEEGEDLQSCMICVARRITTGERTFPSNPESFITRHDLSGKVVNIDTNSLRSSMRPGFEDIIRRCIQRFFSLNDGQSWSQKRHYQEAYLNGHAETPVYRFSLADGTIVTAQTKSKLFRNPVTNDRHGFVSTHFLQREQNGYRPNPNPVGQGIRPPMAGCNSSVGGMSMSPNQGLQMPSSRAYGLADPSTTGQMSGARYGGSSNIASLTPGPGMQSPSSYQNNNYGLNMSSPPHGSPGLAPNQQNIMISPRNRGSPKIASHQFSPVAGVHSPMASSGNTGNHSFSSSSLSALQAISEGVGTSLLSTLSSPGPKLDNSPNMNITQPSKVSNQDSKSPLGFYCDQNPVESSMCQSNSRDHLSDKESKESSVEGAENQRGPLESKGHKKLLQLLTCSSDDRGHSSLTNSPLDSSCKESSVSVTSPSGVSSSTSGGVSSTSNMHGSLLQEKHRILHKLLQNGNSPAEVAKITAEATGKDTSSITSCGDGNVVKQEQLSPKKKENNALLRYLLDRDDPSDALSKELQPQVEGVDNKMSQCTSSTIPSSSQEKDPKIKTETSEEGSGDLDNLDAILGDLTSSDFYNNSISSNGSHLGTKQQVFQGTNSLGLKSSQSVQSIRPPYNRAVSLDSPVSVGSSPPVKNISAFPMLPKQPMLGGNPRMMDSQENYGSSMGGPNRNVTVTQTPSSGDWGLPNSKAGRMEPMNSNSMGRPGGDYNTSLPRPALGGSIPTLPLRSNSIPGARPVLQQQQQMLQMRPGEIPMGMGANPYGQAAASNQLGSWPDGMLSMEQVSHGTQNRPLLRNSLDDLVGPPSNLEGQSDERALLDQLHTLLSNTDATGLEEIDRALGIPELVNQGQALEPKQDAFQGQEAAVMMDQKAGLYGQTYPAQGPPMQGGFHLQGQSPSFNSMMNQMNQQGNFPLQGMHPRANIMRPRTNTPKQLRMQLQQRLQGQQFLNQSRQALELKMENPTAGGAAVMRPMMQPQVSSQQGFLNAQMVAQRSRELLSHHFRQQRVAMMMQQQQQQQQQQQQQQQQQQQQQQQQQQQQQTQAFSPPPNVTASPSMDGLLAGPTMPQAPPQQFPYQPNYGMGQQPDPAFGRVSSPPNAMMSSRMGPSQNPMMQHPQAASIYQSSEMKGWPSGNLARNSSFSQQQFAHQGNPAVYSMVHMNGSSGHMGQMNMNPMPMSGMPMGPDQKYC
SRC2 inh: inhibits human steroid receptor coactivator 2. Q15596. HEK293 GAL4-SRC2 luciferase reporter, luminescence. inhibition, % at 9 µM. 0.17% of 370,000 active;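 active means inhibition above the mean inhibition of all tested compounds plus 3 SD, set per campaign, cut at about 52% in these data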;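 further: 0% = DMSO treated cells and 100% = cells given Gossypol at 36 µM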
GalR3 antagonist: blocks the human galanin receptor 3. O60755. HEK293 GalR3-CNG cAMP membrane potential fluorescence; galR3 body fused to GalR1 C-terminus. inhibition, % at 3 µM. 0.44% of 360,000 active. AID 651719;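 active means inhibition above the screen-wide average plus 3 SD, cut at about 13% in these data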;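 further: forskolin and galanin both at EC90 stimulate the cells; cAMP rise reported by CNG channel membrane potential dye signal; 0% = forskolin plus galanin with DMSO and 100% = forskolin alone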
NR2F2 inh: blocks human COUP-TFII nuclear receptor. P24468. HEK293T NGFI-A luciferase reporter, luminescence. inhibition, % at 8.6 µM. 0.7% of 370,000 active;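 active means inhibition above a per-plate cutoff, mean inhibition of test wells between control levels plus 3 SD, cut at about 38% in these data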;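 further: cells cotransfected with COUP-TFII expression vector driving the NGFI-A reporter; 0% = median of COUP-TF2 test wells and 100% = reporter-only cells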
NR5A2 inv ag: NR5A2 inverse agonism in reporter assay | O00482 | HEK293T StAR-luciferase reporter, LRH-1 transfected, 24 h | inhibition, % at 3.6 µM | 0.13% of 360,000 active | AID 602396;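 active means inhibition above the mean inhibition of all tested compounds plus 3 SD, cut at about 73% in these data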;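 further: 0% = DMSO wells and 100% = reporter-only cells lacking LRH-1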
SRC1 inh: inhibits human SRC1 coactivator; HEK293 GAL4-SRC1 luciferase reporter, luminescence; 0.12% of 360,000 active; inhibition, % at 3.6 µM; Q15788; AID 588354;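 active means inhibition above the campaign mean plus 3 SD, with each screening campaign given its own cutoff, cut at about 60% in these data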;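 further: 0% = DMSO treated cells and 100% = gossypol at 36 µM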
* hit, by the source's call; · = no result given.

SMILES | NCOA3 inh | SRC2 inh | GalR3 antagonist | NR2F2 inh | NR5A2 inv ag | SRC1 inh
Cc1cccc(NS(=O)(=O)c2ccc(NC(=O)CN(c3cc([N+](=O)[O-])ccc3C)S(C)(=O)=O)cc2)c1 | 40 | 54* | -1 | -25 | 19 | 17
c1ccc(-c2nnc(-c3ccccn3)nn2)nc1 | -83 | -60 | -3 | -46 | -126 | -124
CCc1ccc(/C=C2\SC(=S)N(CCCC(=O)Nc3cc(C)on3)C2=O)cc1 | 1 | 77* | -9 | 24 | 9 | 14
Cc1ccc(-c2cc(C(=O)NN=Cc3ccc(F)cc3)[nH]n2)cc1C | · | -1 | · | -6 | · | ·
O=C(C=P(c1ccccc1)(c1ccccc1)c1ccccc1)c1ccccc1-c1ccccc1C(=O)C=P(c1ccccc1)(c1ccccc1)c1ccccc1 | 62* | 8 | 33* | 80* | 94* | 59
CC(=O)OC12CCCN(C1)/C(=C/c1cccc(N(C)C)c1)C2 (stereo not drawn) | · | 20 | · | 20 | · | ·
CCOC(=O)/C(=C\c1ccc(Cl)cc1)c1nc2sc(C)c(C)c2c(=O)[nH]1 | 25 | 6 | 14* | 11 | -5 | 3
FC(F)(F)c1ccc(/C=N/NC(=S)NC2CCCCC2)cc1 | 8 | -21 | -6 | 10 | -20 | 0
O=C1N2Cc3ccccc3C2CS(=O)(=O)N1Cc1ccccc1 (stereo not drawn) | · | -51 | · | -14 | · | ·
O=C(OCc1ccccc1)c1ccc(NCc2cc(O)ccc2O)cc1 | 40 | 83* | -1 | 56* | 37 | -34
O=C1NC(=O)C(c2ccc(F)cc2)N1 (stereo not drawn) | 89* | 6 | -4 | -9 | 89* | 90*
O=C(CCNC(=O)c1ccc([N+](=O)[O-])cc1)NCCc1ccc(Cl)cc1 | -1 | -18 | -5 | -5 | -8 | -3
c1ccc(CN2CCN(c3ncnc4c3[nH]c3ccccc34)CC2)cc1 | 35 | 20 | 60* | 74* | 37 | -1
Cc1ccc2[nH]c3c(c2c1)CCCC3NC(=O)CCl (stereo not drawn) | 77* | · | · | · | 89* | 77*
COc1ccc(CNc2ncccc2[N+](=O)[O-])cc1 | -58 | -18 | -10 | -21 | -37 | -44
COc1ccc(CN2CCC(CNC(=O)NC(C)C)CC2)cc1 | · | 0 | · | 7 | · | ·
COc1ccc2c(c1)CO[C@H]([C@H](O)CO)[C@H]2/C=C/c1ccccc1 | · | 10 | · | -10 | · | ·
O=c1c2ccc(F)cc2nc2sc(Nc3ccc4c(c3)CCC4)nn12 | · | · | · | -16 | · | ·
CN(C)c1ccc(C=c2c3ccccc3n3c2cc(-c2ccc(Cl)cc2)[n+]3C)cc1 | 68* | -28 | -3 | 59* | 74* | 6
CCC(NC(=O)c1ccc2c(ccn2Cc2cccc(-c3ccc(C(=O)O)cc3)c2)c1)c1ccccc1 (stereo not drawn) | · | 6 | · | 0 | · | ·
COc1ccc(C(C(=O)N(C)C2CCCC2)N(Cc2ccc(F)cc2)C(=O)c2cc(C)[nH]n2)cc1OC (stereo not drawn) | · | 3 | · | -18 | · | ·
O=C(Nc1ccccc1SC(=O)c1ccccc1)c1ccccc1 | -74 | -39 | -5 | -10 | -10 | -64
O=C(CCl)N1N=C(c2cccs2)CC1c1ccco1 (stereo not drawn) | 41 | 60* | 10 | 11 | -2 | 35
O=S(=O)(c1ccc(Cl)cc1)N1CCCC1c1nc(-c2ccc(Cl)cc2)no1 (stereo not drawn) | 7 | 95* | -4 | 3 | -1 | -3
COc1cccc(N2CCN(c3c(C#N)c(C(F)(F)F)nn3C)CC2)c1 | 31 | 35 | -5 | 51* | -7 | 36
SMILES | NCOA3 inh | SRC2 inh | GalR3 antagonist | NR2F2 inh | NR5A2 inv ag | SRC1 inh
COC(=O)C1CN(Cc2ccc(C)cc2)CCS(=O)(=O)N1Cc1cn(Cc2ccc(OC)cc2)nn1 (stereo not drawn) | · | 12 | · | 3 | · | ·
Cc1sc(-c2ccccn2)nc1OC(=O)c1ccc(Cl)c(Cl)c1 | 3 | 6 | -2 | 0 | -21 | -6
Cc1cc(C)c(S(=O)(=O)/N=C2/C=C(Sc3ncn[nH]3)C(=O)c3ccccc32)cc1C | 71* | 62* | -7 | 62* | 64 | 36
CC1(C)Oc2ccc(C(=O)N3CCCC3)cc2NC1=O | · | 16 | · | -1 | · | ·
c1ccc2c(c1)OCC(CNCC1COc3ccccc3O1)O2 (stereo not drawn) | -4 | -36 | -10 | -13 | -4 | -4
FC(F)(F)c1cc(Cl)c2nc(-c3ccco3)c(Cc3ccccc3C(F)(F)F)n2c1 | · | -30 | 21* | -7 | 19 | ·
CCOc1nc2ccccc2cc1C=O | -25 | -3 | -5 | 5 | -2 | -3
CC(=C/c1ccccc1)/C=N/n1c(-c2ccncc2)n[nH]c1=S | 58 | 36 | -3 | 27 | 11 | 63*
O=C(NCCc1c[nH]c2ccccc12)c1ccc([N+](=O)[O-])o1 | 2 | 52* | -4 | 28 | 55 | 22
Cc1ccnc2c1ccc1c(C)ccnc12 | 75* | · | · | · | 93* | 77*
C=C1C(=O)C2=CC1CCC(=O)C1(C)CCC(OC(C)=O)C(C)(C)C1CC2O (stereo not drawn) | 64* | 48 | -1 | 34 | 46 | 51
COC(=O)CNC(=O)COC(=O)/C=C/c1cccs1 | -3 | 14 | -3 | -29 | -8 | 10
CCOCCCNC(=O)C1CCC(CNS(=O)(=O)c2ccc(F)cc2)CC1 (stereo not drawn) | 1 | 25 | 2 | -18 | 6 | 4
C[C@@H]1C[C@H]2[C@@H](Cc3ccccc3)C(=O)N3[C@H](c4ccccc4)[C@H](C)C[C@H]3[C@@H](Cc3ccccc3)C(=O)N2[C@@H]1c1ccccc1 | · | 2 | · | -6 | · | ·
CN(C)c1ccc(/C=C/c2ccc3c4ccccc4ccc3[n+]2-c2ccccc2)cc1 | 77* | -25 | 18* | 85* | 91* | 71*
COc1ccc(S[C@]2(C(=O)N(C)C)CC(=O)N(S(=O)(=O)c3ccc(F)cc3)[C@@H]2c2ccc(OC)cc2)cc1 | · | 1 | · | 5 | · | ·
O=C(NCCc1ccccc1)OCc1cn(Cc2cccc(C(F)(F)F)c2)nn1 | · | 5 | · | -9 | · | ·
Cc1cccc(-n2c(CNC(=O)c3ccccc3)nnc2SCC(=O)Nc2nccs2)c1 | -16 | 11 | · | 14 | 85* | 59
CCNC(=S)NNC(=O)CSc1nc2ccccc2c(=O)n1-c1ccc(Cl)cc1 | · | -15 | · | 6 | · | ·
COc1ccc(OC)c(CN2C(=O)CCCCC2(C)c2nnnn2C2CCCC2)c1 (stereo not drawn) | · | 3 | · | 7 | · | ·
CCCCC(=O)NC(c1ccc(C(C)C)cc1)c1ccc2cccnc2c1O (stereo not drawn) | 68* | 25 | -1 | -5 | 7 | 42
O=C(Oc1ccc([N+](=O)[O-])cc1)O[C@H]1CC[C@@]23CCCN2C(=O)CCC[C@H]3C1 | · | · | · | 12 | · | ·
CC(C)CC(=O)/C(=C\c1ccc(Cl)cc1Cl)n1cncn1 | 71* | · | · | · | 27 | 47
CSc1nnc(NC(=O)c2nc(S(=O)(=O)Cc3cccc(C)c3)ncc2Cl)s1 | -17 | 56* | -8 | 17 | 14 | -43
